Results taken from the supplement of paper PMC9023506.
Structures can show the parent of a compound that is named as a salt.

The molecules below were run on Danio rerio larvae (5 dpf) (assay: optomotor response to fast red moving lines, difference vs DMSO (percentage points (treated minus DMSO)); higher = more of the behaviour than the DMSO vehicle control). Conditions: 10 µM; exposure time: 3 h pre-incubation + 3 h imaging.
Method: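 5-dpf wild-type zebrafish larvae were imaged in 96-well plates. They were treated with 190 Tocris FDA-approved drugs at 10 µM (1 µl/ml DMSO) for 3 h before and 3 h during imaging at 28.5 °C, 48 larvae per drug. Automated image analysis gave % time moving and optomotor responses. Values are drug group mean minus DMSO vehicle mean (n=844), in percentage points, for 10 behaviours.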

First: Clc1ccccc1C(c1ccccc1)(c1ccccc1)n1ccnc1 [Clotrimazole]
Second: CC/C(=C(\c1ccccc1)c1ccc(OCCN(C)C)cc1)c1ccccc1 [Tamoxifen citrate]
The optomotor response of the first is higher: 17.9 for the first, -8.84 for the second.

Going from `CC[C@H]1OC(=O)[C@H](C)[C@@H](O[C@H]2C[C@@](C)(OC)[C@@H](O)[C@H](C)O2)[C@H](C)[C@@H](O[C@@H]2O[C@H](C)C[C@H](N(C)C)[C@H]2O)[C@](C)(O)C[C@@H](C)CN(C)[C@H](C)[C@@H](O)[C@]1(C)O` [Azithromycin] to `COc1cccc2c1C(=O)c1c(O)c3c(c(O)c1C2=O)C[C@@](O)(C(=O)CO)C[C@@H]3O[C@H]1C[C@H](N)[C@H](O)[C@H](C)O1` [Doxorubicin hydrochloride], the optomotor response rises from -9.96 to 6.53.

Going from `OCCN(CCO)c1nc(N2CCCCC2)c2nc(N(CCO)CCO)nc(N3CCCCC3)c2n1` [Dipyridamole] to `CC1CNc2c(cccc2S(=O)(=O)N[C@@H](CCCNC(=N)N)C(=O)N2CC[C@@H](C)C[C@@H]2C(=O)O)C1` (stereo not given in full) [Argatroban], the optomotor response falls from 7.3 to -3.36.

Compared with `CN(C)CC/C=C1/c2ccccc2COc2ccc(CC(=O)O)cc21` [Olopatadine hydrochloride], `COc1ccc([C@@H]2Sc3ccccc3N(CCN(C)C)C(=O)[C@@H]2OC(C)=O)cc1` [Diltiazem hydrochloride] is lower in optomotor response: 5.8 for the first, -0.971 for the second.

First: COc1ccc(C[C@@H](C)NC[C@H](O)c2ccc(O)c(NC=O)c2)cc1 [Arformoterol tartrate]
Second: COCCc1ccc(OCC(O)CNC(C)C)cc1 (stereo not given) [Metoprolol tartrate]
The optomotor response of the first is lower: -17.7 for the first, -7.77 for the second.

Compared with `C=CC(=O)N1CCC[C@@H](n2nc(-c3ccc(Oc4ccccc4)cc3)c3c(N)ncnc32)C1` [Ibrutinib], `CNC(=O)c1cc(Oc2ccc(NC(=O)Nc3ccc(Cl)c(C(F)(F)F)c3)cc2)ccn1` [Sorafenib] is lower in optomotor response: -0.957 for the first, -21.1 for the second.

Compared with `C[C@H]1O[C@H](O[C@H]2[C@H](O)[C@@H](O)[C@@H](O[C@H]3[C@H](O)[C@@H](O)C(O)O[C@@H]3CO)O[C@@H]2CO)[C@H](O)[C@@H](O)[C@@H]1N[C@H]1C=C(CO)[C@@H](O)[C@H](O)[C@H]1O` (stereo not given in full) [Acarbose], `CCCCCOC(=O)Nc1nc(=O)n([C@@H]2O[C@H](C)[C@@H](O)[C@H]2O)cc1F` [Capecitabine] is lower in optomotor response: 12.4 for the first, 5.07 for the second.

Going from `CN(C)C(=N)NC(=N)N` [Metformin hydrochloride] to `CNS(=O)(=O)Cc1ccc2[nH]cc(CCN(C)C)c2c1` [Sumatriptan succinate], the optomotor response falls from 10.2 to -17.2.

Going from `COC(=O)C1=C(C)NC(C)=C(C(=O)OC(C)C)C1c1cccc2nonc12` (stereo not given) [Isradipine] to `CC(C)OC(=O)C(C)(C)Oc1ccc(C(=O)c2ccc(Cl)cc2)cc1` [Fenofibrate], the optomotor response rises from -16.6 to 19.2.

Compared with `CC(C)N(CCCCOCC(=O)NS(C)(=O)=O)c1cnc(-c2ccccc2)c(-c2ccccc2)n1` [Selexipag], `CC(C)COCC(CN(Cc1ccccc1)c1ccccc1)N1CCCC1` (stereo not given) [Bepridil hydrochloride] is higher in optomotor response: -6.49 for the first, 7.72 for the second.

Going from `COc1ccccc1OCC(O)CN1CCN(CC(=O)Nc2c(C)cccc2C)CC1` (stereo not given) [Ranolazine dihydrochloride] to `Cc1cccc(CN2CCN(C(c3ccccc3)c3ccc(Cl)cc3)CC2)c1` (stereo not given) [Meclizine dihydrochloride], the optomotor response falls from 9.26 to -10.8.

Compared with `C[C@@H]1C[C@H]2[C@@H]3CCC4=CC(=O)C=C[C@]4(C)[C@@]3(F)[C@@H](O)C[C@]2(C)[C@@]1(O)C(=O)CO` [Dexamethasone], `CC(C)[C@H]1CC[C@H](C(=O)N[C@H](Cc2ccccc2)C(=O)O)CC1` [Nateglinide] is lower in optomotor response: 0.576 for the first, -0.789 for the second.

Going from `CC(=O)NC[C@H]1CN(c2ccc(N3CCOCC3)c(F)c2)C(=O)O1` [Linezolid] to `COc1cc(N)c(Cl)cc1C(=O)NC1CCN(CCCOc2ccc(F)cc2)CC1OC` (stereo not given) [Cisapride], the optomotor response rises from 5.73 to 9.11.

Compared with `O=c1n(CCCN2CCN(c3cccc(Cl)c3)CC2)nc2ccccn12` [Trazodone hydrochloride], `CN1CC2c3ccccc3Oc3ccc(Cl)cc3C2C1` (stereo not given) [Asenapine maleate] is lower in optomotor response: 5.34 for the first, -11.9 for the second.

First: Cc1cccc(C)c1OCC(C)N (stereo not given) [Mexiletine hydrochloride]
Second: NS(=O)(=O)Cc1noc2ccccc12 [Zonisamide]
The optomotor response of the first is higher: 0.599 for the first, -0.856 for the second.

First: CC(=O)Nc1ccc(O)cc1 [Acetaminophen]
Second: CC(=O)Oc1ccccc1C(=O)O [Aspirin]
The optomotor response of the first is lower: -11.2 for the first, -7.85 for the second.

First: Clc1ccc2nsnc2c1NC1=NCCN1 [Tizanidine hydrochloride]
Second: Cc1ccc(N(CC2=NCCN2)c2cccc(O)c2)cc1 [Phentolamine Mesylate]
The optomotor response of the first is lower: 4.15 for the first, 7.53 for the second.

First: Cn1cnc([N+](=O)[O-])c1Sc1ncnc2[nH]cnc12 [Azathioprine]
Second: CN(C)CCc1c[nH]c2ccc(Cn3cncn3)cc12 [Rizatriptan benzoate]
The optomotor response of the first is higher: 9.79 for the first, 5 for the second.

Going from `Cc1ccc(O)c([C@H](CCN(C(C)C)C(C)C)c2ccccc2)c1` [Tolterodine L-tartrate] to `CN[C@H]1CC[C@@H](c2ccc(Cl)c(Cl)c2)c2ccccc21` [Sertraline hydrochloride], the optomotor response falls from 2.15 to -8.12.

Compared with `C[C@H](Cc1cc2c(c(C(N)=O)c1)N(CCCO)CC2)NCCOc1ccccc1OCC(F)(F)F` [Silodosin], `CCOC(=O)N1CCC(=C2c3ccc(Cl)cc3CCc3cccnc32)CC1` [Loratidine] is lower in optomotor response: 11.4 for the first, -26.1 for the second.
